Rows were chosen to be rich in hits. Some 0.81% of all compounds tested hit in one or more screens of this group.
NCOA3 inh = SRC3 coactivator transcriptional activity inhibitors, primary screen, cell-based, luminescence. Nuclear receptor coactivator 3 (Homo sapiens), Q9Y6Q9. HEK293 GAL4-SRC3 luciferase reporter. inhibition, % at 3.6 µM. 360,000 compounds, 0.17% hits;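 active = inhibition above a per-campaign cutoff, the mean of all compounds plus 3 SD, cut at about 60% in these data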;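 note: higher means less SRC3-driven luciferase light from the GAL4 reporter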
SRC2 inh = inhibition of GAL4-SRC2 driven luciferase reporter, primary screen, SRC2 inhibitor project, cell-based, luminescence. AID 651957, 2012. HEK293 GAL4-SRC2 luciferase reporter. Nuclear receptor coactivator 2 (Homo sapiens), Q15596. inhibition, % at 9 µM. 370,000 compounds, 0.17% hits;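 active = inhibition above the mean inhibition of all tested compounds plus 3 SD, set per campaign, cut at about 52% in these data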
LRH-1 inv ag = LRH-1 (NR5A2) inverse agonists, primary screen, cell-based, luminescence, HEK293T, StAR-luciferase reporter; Nuclear receptor subfamily 5 group A member 2 (Homo sapiens), O00482; LRH-1 transfected, 24 h; inhibition, % at 3.6 µM; 360,000 compounds, 0.13% hits;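 active = inhibition above the mean inhibition of all tested compounds plus 3 SD, cut at about 73% in these data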
NCOA1 inh = SRC1 coactivator transcriptional activity inhibitors, primary screen, cell-based, luminescence; AID 588354, 2011; Nuclear receptor coactivator 1 (Homo sapiens), Q15788; 360,000 compounds, 0.12% hits; inhibition, % at 3.6 µM; HEK293 GAL4-SRC1 luciferase reporter;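 active = inhibition above the campaign mean plus 3 SD, with each screening campaign given its own cutoff, cut at about 60% in these data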
NR2F2 inh = NR2F2 transcriptional activity inhibitors, primary screen, cell-based, luciferase reporter, HEK293T, luminescence | COUP transcription factor 2 (Homo sapiens), P24468 | HEK293T NGFI-A luciferase reporter | inhibition, % at 8.6 µM | 370,000 compounds, 0.7% hits | AID 686940, 2013;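 active = inhibition above a per-plate cutoff, mean inhibition of test wells between control levels plus 3 SD, cut at about 38% in these data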;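 note: cells cotransfected with COUP-TFII expression vector driving the NGFI-A reporter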
VP16 Luc counter = Gal4-VP16 luciferase reporter inhibitors, counter-screen for COUP-TFII antagonist project, cell-based, luminescence, HEK293. 2,500 compounds, 25% hits. inhibition, % at 8.5 µM. AID 687007, 2013. shares compounds with NR2F2 inh; in the data active = inhibition above about 13%
COUP-TFII conf = NR2F2 transcriptional activity inhibitors, confirmation, cell-based, luciferase reporter, HEK293, triplicate. shares compounds with NR2F2 inh. inhibition, % at 8.5 µM. 2,500 compounds, 45% hits. HEK293 NGFI-A luciferase reporter, luminescence;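 active = mean inhibition over three repeats above a set limit taken from the earlier primary screen, cut at about 38% in these data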
Hits are given with their value; i = inactive; nt = no result given; ! = not active in a repeat.

SMILES	NCOA3 inh	SRC2 inh	LRH-1 inv ag	NCOA1 inh	NR2F2 inh	VP16 Luc counter	COUP-TFII conf
O=C1NC(Cc2ccccc2)c2nc3ccc(Cl)cc3c(=O)n2-c2cc3ccccc3cc21 (centres undefined)	i	i	i	i	i	nt	nt
CN(C)c1ccc(C(=S)Nc2ccccc2)cc1	i	i	i	i	46	i	i
CC(=O)c1cn(CCOc2ccccc2C)c2ccccc12	i	i	i	i	60.9	i	53.8
O=C(NCCc1ccccc1)c1ccc2c(c1)OCCCO2	74.2	88.4	78.2	74.2	88.0	71.9	90.8
CCN(CC)S(=O)(=O)c1cccc(-n2c(O)c(C=Nc3ccccc3C(=O)O)c3ccccc3c2=O)c1	i	i	i	i	46.5	i	41.5
NC(CSC1(c2ccc(F)cc2)c2ccccc2-c2ccccc21)C(=O)O (centres undefined)	i	i	i	i	i	nt	nt
CC(C)[C@@H]1CC[C@@H](C)C[C@H]1OC(=O)C[n+]1cc(-c2ccc(Cl)cc2)n2c1CCCCC2	i	i	i	i	i	nt	nt
CC(Cc1cccs1)NC(=O)Nc1ccc(F)cc1 (centres undefined)	i	i	i	i	i	nt	nt
CC1(C)NC(C)(C)c2nonc2/C1=N\O	i	i	i	i	i	nt	nt
O=C(C(=O)c1cc(Br)ccc1O)c1cc(Br)ccc1O	i	i	i	i	39	i	i
CC(C)N1CCc2c(sc(NC(=O)c3cc(-c4cccs4)nc4ccccc34)c2C(N)=O)C1	i	nt	i	i	nt	nt	nt
COc1ccc(-c2c[n+](CC(=O)OC3CC(C)CCC3C(C)C)c3n2CCC3)cc1 (centres undefined)	i	i	i	i	64.0	i	i
Nc1ccc(Br)cc1C(=O)O	i	i	i	i	45	54	i
O=C(Oc1ccc(N(Cc2cccs2)C2=NS(=O)(=O)c3ccccc32)cc1)c1ccccc1Cl	i	i	i	i	i	nt	nt
COc1ccc(C(CNC(=O)CSc2ccccc2C)N(C)C)cc1 (centres undefined)	i	i	i	i	i	nt	nt
COc1ccc(OC)c(CCNC(=O)C(C)n2nc(C)c3c(C)n(-c4ccc(C)cc4)nc3c2=O)c1 (centres undefined)	i	i	i	i	73	18	73
Cc1ccc2c(c1)nnn2C1CCN(S(=O)(=O)c2ccc(C(=O)N3C(C)CCCC3C)cc2)CC1 (centres undefined)	i	i	i	i	42	i	55
COC(=O)c1cnn(-c2ccc(Cl)cc2)c1/C=N/NC(N)=S	i	i	i	i	43.3	i	i
COC(=O)COc1c(Cl)cc(Cl)c2ccc(C)nc12	i	i	i	i	i	nt	nt
Cc1nc2c(-c3ccccc3)cnn2c(N)c1-c1ccccc1	67	53	i	72	69	i	72
CC1CC(=O)Nc2ccccc2N1S(=O)(=O)c1ccc(Cl)cc1 (centres undefined)	i	i	i	i	i	nt	nt
CC(=O)c1cn(CC(=O)Nc2ccccc2)c2ccccc12	i	i	i	i	47.4	i	i
Cc1csc(NC(=O)Cc2nn(C)c(=O)c3ccccc23)n1	i	i	i	i	45	i	i
CC(C)(CCl)C(=O)Nc1ccc(OC(F)(F)F)cc1	i	i	i	i	i	nt	nt
Cc1ccccc1CN1CCN(C(=O)c2cc(-c3ccncc3)nc3ccccc23)CC1	i	i	i	i	i	nt	nt
SMILES	NCOA3 inh	SRC2 inh	LRH-1 inv ag	NCOA1 inh	NR2F2 inh	VP16 Luc counter	COUP-TFII conf
COc1ccc(/C=C/C(=O)Nc2ccc(C)c(S(=O)(=O)N3CCOCC3)c2)cc1	i	i	i	i	68	i	i
CC(C)c1c(C(=O)N/N=C/c2ccc3c(c2)OCO3)nnn1-c1nonc1N	i	i	i	i	i	nt	nt
CCCCNS(=O)(=O)c1ccc2nc(-c3cccnc3)cc(C(=O)NC(C)CC)c2c1 (centres undefined)	i	i	i	i	i	nt	nt
CCN(CC)C(=O)c1oc2ccc(S(=O)(=O)N3CC(C)CC(C)C3)cc2c1C (centres undefined)	i	i	i	i	51.2	i	48.6
COCCNC(=S)Nc1cc(OC)c(NC(=O)c2ccco2)cc1OC	i	i	i	i	i	nt	nt
CC(C)(C)C1CCc2c(sc(NC(=O)CSc3ncn[nH]3)c2C#N)C1 (centres undefined)	i	i	i	i	i	nt	nt
CC1(c2ccc3noc(-c4ccccc4)c3c2)OCCO1	i	i	i	i	i	nt	nt
CC(=O)N1CCOc2ccc(S(=O)(=O)NCC3CCC(C(=O)Nc4ccc(C)cn4)CC3)cc21 (centres undefined)	i	i	i	i	38.6	i	i
Cc1ccnc(SCC(=O)Nc2sc3c(c2C#N)CCCC3)n1	i	i	i	i	i	nt	nt
CCCCC(=O)Nc1cccc(-c2csc(-c3ccccc3)n2)c1	i	i	i	i	i	nt	nt
CCOc1cc(/C=N/Nc2nnc(C)n2N)ccc1O	i	i	i	i	49	i	i
CCN(C(=O)COC(=O)CNC(=O)c1ccc(C)c(C)c1)C1CCS(=O)(=O)C1 (centres undefined)	i	i	i	i	i	nt	nt
O=C(CCc1c[nH]c2ccccc12)NCc1ccncc1	i	i	i	i	i	nt	nt
Cc1ccc(NC(=O)C2CCN(c3ncnc4sc(C)c(C)c34)CC2)cc1S(=O)(=O)N(C)C	i	i	i	i	48	i	i
Cn1nc(CC(=O)Nc2ccc(N3CCN(C(=O)OC(C)(C)C)CC3)cc2)c2ccccc2c1=O	i	i	i	i	53	i	64
N#Cc1c(NC(=O)CCCC(=O)O)sc2c1CCCCC2	i	61.2	i	i	46.3	16.7	i
O=C(CSc1nnc(Cn2nnc3ccccc32)o1)N(Cc1ccc(Cl)cc1)c1ccccc1	i	i	i	i	71.7	i	67.0
CS(=O)(=O)N(CC(=O)NCCSc1ccccc1)c1ccc2c(c1)OCO2	i	i	i	i	38	i	i
N#Cc1cc2c(nc1SCC(=O)N1CCOCC1)CCCCC2	64.6	i	i	i	53.5	55.0	77.0
CN=C1S/C(=C\c2cc(C)n(-c3ccccc3F)c2C)C(=O)N1C	i	i	i	i	50	i	i
Cc1ccc(S(=O)(=O)CC(=O)N2CCN(c3ccc([N+](=O)[O-])cc3)CC2)cc1	i	i	i	i	i	nt	nt
Cc1nc(NCc2ccccn2)c2ccccc2n1	i	i	i	i	43.0	i	i
CCN1/C(=C/C(C)=C/c2sc3ccccc3[n+]2CC)Sc2ccccc21	70	i	77	i	72!	26	74
O=C(NCCN1CCC(n2c(=O)[nH]c3ccccc32)CC1)c1ccc(C(F)(F)F)cc1C(F)(F)F	nt	i	i	nt	43.9	i	i
CCc1c(C(=O)NC2CCCCC2)[nH]c(C)c1C(C)=O	i	i	i	i	i	nt	nt
CCCOc1ccc(C2NC(=O)NC2=O)cc1 (centres undefined)	i	i	i	i	i	nt	nt
N=c1n(CCO)c2ccccc2n1CCOc1ccc(Cl)cc1Cl	i	i	i	i	i	nt	nt

High-throughput results deposited in PubChem by The Scripps Research Institute Molecular Screening Center.
